An excerpt weighted towards active compounds, which were near 3.8% of everything screened.
tim10-1 inh: tim10-1 yeast growth inhibition. S. cerevisiae tim10-1 ts strain growth, BacTiter-Glo, 24 h. inhibition, % at 20 µM. hit rate 2.2% among 330,000. AID 463190;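 active = inhibition of at least 40%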;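 also: mutant grown at 25 °C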
tim23-1 inh: growth inhibitors of tim23-1 mutant yeast; S. cerevisiae tim23-1 growth, BacTiter-Glo luminescence, 24 h; inhibition, % at 20 µM; hit rate 1.3% among 330,000;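 active = growth inhibition of the mutant yeast at or above 50%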;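 also: temperature-sensitive mutant grown at 25 °C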
Beta2AR agonist: human beta-2 adrenergic receptor agonism by FAP; Am2.2-beta2AR cells, FAP receptor internalization, flow cytometry; response, % (concentration not given with the values); hit rate 0.43% among 340,000; AID 504454; P07550;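 active = response above a set limit, near 3 SD of response in nonfluorescent compounds, cut at about 42% in these data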
Target sequence (P07550 whole entry, looked up): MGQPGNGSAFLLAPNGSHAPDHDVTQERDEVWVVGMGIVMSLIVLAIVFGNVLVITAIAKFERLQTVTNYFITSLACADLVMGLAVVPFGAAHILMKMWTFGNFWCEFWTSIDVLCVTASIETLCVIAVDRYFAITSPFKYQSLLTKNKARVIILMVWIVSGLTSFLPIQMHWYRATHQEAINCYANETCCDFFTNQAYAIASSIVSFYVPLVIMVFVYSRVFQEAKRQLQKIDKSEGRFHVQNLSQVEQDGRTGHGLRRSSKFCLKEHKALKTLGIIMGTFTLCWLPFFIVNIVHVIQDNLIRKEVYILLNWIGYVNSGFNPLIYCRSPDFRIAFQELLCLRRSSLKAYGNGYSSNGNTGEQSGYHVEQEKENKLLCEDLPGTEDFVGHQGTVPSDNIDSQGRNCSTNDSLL
PfHsp90 yeast 2: reduces growth (ATP signal) of yeast expressing P. falciparum Hsp90 | S. cerevisiae expressing PfHsp90, BacTiter-Glo ATP, 48 h; yeast lacking PDR1 and PDR3 efflux regulators | inhibition, % at 9.4 µM | hit rate 0.32% among 310,000 | AID 504621;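 active = every replicate shows inhibition above about 80%, whatever the replicate mean, limit read from the data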
TIM10 inh: inhibits growth of TIM10 yeast strain. inhibition, % at 10 µM. hit rate 1.4% among 330,000. S. cerevisiae TIM10 strain growth, BacTiter-Glo luminescence, 24 h;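 active = inhibition of 40% or more at the single tested concentration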;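 also: wild-type TIM10 isogenic control strain grown at permissive 25 °C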
tim10 confirm: confirmation of TIM10 yeast growth inhibitors | inhibition, % at 10 µM | shares compounds with TIM10 inh | S. cerevisiae tim10 strain growth, BacTiter-Glo luminescence, 24 h | hit rate 63% among 4,600;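 active = inhibition of yeast growth at or above a set limit in either of two replicates at 10 µM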; also: this counterscreen used the strain with wild-type TIM10
Of the large screens only hits and unclear results are named; the others gave an inactive call (follow-up assays come after a bar, where shown).

O=C(Cn1c2ccccc2c2nc3n(c(=O)c21)CCS3)Nc1ccccc1C(F)(F)F	none
O=C(c1ccc([N+](=O)[O-])s1)N1CCc2ccccc2C1	TIM10 inh 45.2 | tim10 confirm inactive
COc1cc(N)c2ncsc2c1	none (no result: tim10-1 inh, tim23-1 inh, TIM10 inh)
Cc1cccc(C)c1-n1c(C)cc(/C=N/NC(=O)CSc2ncccn2)c1C	none
COc1ccc(N2CCN(c3ncnc4scc(-c5ccc(F)cc5)c34)CC2)cc1	none
COc1ccc(C(=O)Oc2cc3c4c(c2)C(C)=CC(C)(C)N4C(=O)C3=O)cc1OC	TIM10 inh 46.3 | tim10 confirm 48.2
CCOc1ccc(-n2cc(C(=O)NCCOC)c3cc(OC)c(OC)cc3c2=O)cc1	none
O=C(N/N=C/c1ccc(-c2cccc(C(F)(F)F)c2)o1)c1cccc(F)c1	TIM10 inh 44.9 | tim10 confirm 39.5
Cc1cc(C)cc(N=Cc2[nH]c3ccc(Br)c(Cl)c3c2O)c1	none (no result: tim10-1 inh, tim23-1 inh, Beta2AR agonist, TIM10 inh)
COc1ccc(CNC(=O)C[C@H]2C[C@H](C(=O)N3CCCCC3)[C@@]3(CCc4ccccc4)c4[nH]c5ccc(Cl)cc5c4CCN3C2=O)cc1OC	none
Cc1cc(Sc2ncnc(N)c2[N+](=O)[O-])ncn1	TIM10 inh 42.4 | tim10 confirm inactive
Cc1ccc(/C(O)=C2/C(=O)C(=O)N(CC(=O)O)C2c2ccc([N+](=O)[O-])cc2)cc1 (centres undefined)	none
CC(=O)Nc1ccc(S(=O)(=O)Nc2ccccc2N2CCOCC2)cc1	none
N#CC(Nc1ccccc1)c1ccccc1OCc1ccccc1 (centres undefined)	TIM10 inh 42 (no result: PfHsp90 yeast 2) | tim10 confirm inactive
CCN(Cc1ccccc1)c1ccc(/C=N/NC(=S)NC(C)C)cc1	TIM10 inh 43.1 | tim10 confirm 45.1
CC1=CC(C)(C)NC(=S)N1c1cc(C)cc(C)c1	TIM10 inh 45 | tim10 confirm inactive
Cc1cccn2c(=O)c3cc(C(=O)NC4CCS(=O)(=O)C4)n(Cc4ccccc4)c3nc12 (centres undefined)	none
CC12CC(O)C3C(CCC4=CC(=O)CCC43C)C1CCC2=CCO (centres undefined)	none (no result: tim10-1 inh, tim23-1 inh, TIM10 inh)
O=C(c1ccc(Cl)cc1)c1cc(-c2ccccn2)c(N2CCOCC2)s1	TIM10 inh 40.0 | tim10 confirm inactive
COc1ccc(-c2cn3cccnc3n2)cc1Br	TIM10 inh 45.9 | tim10 confirm 55.3
COc1cccc(NC(=O)n2ncc3c(C)cccc32)c1	none
CC(C)(C)n1nnnc1C(c1ccncc1)N(Cc1ccccc1)Cc1ccco1 (centres undefined)	TIM10 inh 41.5 | tim10 confirm inactive
CCOC(=O)C1CCN(S(=O)(=O)c2ccc3c(c2)NC(=O)C(C)S3)CC1 (centres undefined)	none
Cc1cc(C)nc(SCc2cc(=O)c(OC(=O)c3ccco3)co2)n1	TIM10 inh 42 | tim10 confirm 37
Cn1c(SCC(=O)N(Cc2ccccc2)C(C)(C)C)nc2ccccc21	TIM10 inh 40 | tim10 confirm inactive
CC(C)(C)c1cc(NC(=O)Nc2ccc(Br)cc2Cl)no1	TIM10 inh 42 | tim10 confirm 41
COc1ccc(C(=O)NNC(=S)NC(=O)c2cc(-c3ccccc3)nc3ccccc23)cc1	none
O=C(c1ccc([N+](=O)[O-])s1)N1CCc2ccccc21	none
CCC(=O)N1CCN(c2ccccc2NC(=O)c2ccc([N+](=O)[O-])o2)CC1	none
CC(C)c1ccccc1OCCNC(=S)NC(=O)c1cccnc1	TIM10 inh 44.9 (no result: PfHsp90 yeast 2) | tim10 confirm 44.2
CC(=O)Nc1cccc(Oc2ncnc3scc(-c4ccccc4)c23)c1	TIM10 inh 47.7 | tim10 confirm inactive
CCOc1ccc(C(=O)O/N=C(\N)c2ccccn2)cc1	TIM10 inh 42.1 | tim10 confirm 35.7
COc1ccc(OC)c(/C=C/C(=O)OCC(=O)NCc2cccs2)c1	TIM10 inh 40.8 (no result: PfHsp90 yeast 2) | tim10 confirm inactive
CCCc1cc(=O)oc2cc(OC(C)C(=O)NC3CC(C)(C)NC(C)(C)C3)ccc12 (centres undefined)	none
Cc1cc(C)cc(C(=O)OCC(=O)NC(=O)NC2CCCC2)c1	TIM10 inh 96.4 | tim10 confirm inactive
FC(F)Oc1ccc(NC(=S)NCc2ccccc2)cc1Cl	TIM10 inh 49.5 (no result: PfHsp90 yeast 2) | tim10 confirm 33.5
Fc1cccc(Cn2cc(C(=S)N3CCCCC3)c3ccccc32)c1	TIM10 inh 47.7 | tim10 confirm inactive
O=C(CCN1C(=O)/C(=C\c2ccccc2F)SC1=S)N1CCCCC1	TIM10 inh 42.2 | tim10 confirm inactive
CC1CCCC(NC(=O)CN(C)CC(=O)Nc2cccc(F)c2)C1C (centres undefined)	none
CCOC(=O)c1cc(-c2cccc([N+](=O)[O-])c2)n[nH]1	TIM10 inh 48 | tim10 confirm 28
Cn1c(-c2ccsc2)c(-c2cccs2)c2cc(-c3ccc4cc[nH]c4c3)ccc21	none
Cc1ccc(S(=O)(=O)N(C)c2ccc(C(=O)NCc3cccnc3)cc2)cc1	none
Cc1cc(C)cc(NC(=O)C2(c3ccccc3)CC2(Cl)Cl)c1 (centres undefined)	TIM10 inh 41 | tim10 confirm 40
COCC(Cc1ccccc1)NC(=O)Cn1cc(C)c(=O)[nH]c1=O (centres undefined)	none (no result: tim10-1 inh, tim23-1 inh, TIM10 inh)
C=CCN(C(=O)CSc1nc2c(sc3ccccc32)c(=O)n1CCN(CC)CC)c1ccccc1	TIM10 inh 51.3 | tim10 confirm inactive
COc1ccc(C2OCC(C)([N+](=O)[O-])CO2)cc1 (centres undefined)	none (no result: tim10-1 inh, tim23-1 inh, TIM10 inh)
Cc1ccc(S(=O)(=O)N2CCc3ccccc3C2CN2C(=O)c3ccccc3C2=O)cc1 (centres undefined)	TIM10 inh 43 | tim10 confirm inactive
O=C(N/N=C/c1ccccc1F)c1csc2c1CCCC2	none
CC(C)c1cc(CNC(=O)c2cc(COc3cncc(Cl)c3)on2)on1	none
O=C(O)C(CCC(C(=O)O)c1ccccc1)c1ccccc1 (centres undefined)	none (no result: tim10-1 inh, tim23-1 inh, TIM10 inh)
COC(=O)c1c(NC(=O)c2nc3ccccc3s2)sc2c1CC(C)(C)NC2(C)C	TIM10 inh 55.2 | tim10 confirm 36.0
c1ccc(-c2nnc3sc(CN4CCc5ccccc54)cn23)cc1	TIM10 inh 42 | tim10 confirm inactive
CCC(=O)NCCc1nc2cc(NC(=O)c3ccc(F)cc3)ccc2n1C	none
CC1(C)c2[nH]c3ccccc3c2C[C@@H]2C(=O)N(Cc3ccccc3F)C(=O)N21	TIM10 inh 41 | tim10 confirm inactive
COc1ccc(NC(=O)C(=O)NCC(c2ccco2)N2CCc3ccccc32)cc1 (centres undefined)	none (no result: PfHsp90 yeast 2)
Cc1ccn2c(NC(=O)c3ccccc3)c(-c3cccs3)nc2c1	none (no result: PfHsp90 yeast 2)
Cn1c(SCC(=O)N/N=C/c2ccc([N+](=O)[O-])s2)nnc1-c1ccccc1	PfHsp90 yeast 2 inconclusive, TIM10 inh 71.0 | tim10 confirm 82.1
Cc1ccc(S(=O)(=O)Nc2cccc(C(=O)N3CCC(C(N)=O)CC3)c2)cc1	none

Assay outcomes (PubChem BioAssay)
